The list is not random: actives were taken first. Their share in the collection is about 3%.
p53null 39C tox: kills p53 null cells at the nonpermissive temperature; 0.97% of 55,000 active; H1299 p53-null (neo) cells, 39C, ATPlite viability, 24 h; Potency, µM (titrated, usually from 46.1 µM), most hits filed as cytotoxic; note: nearly all actives have a fitted effect of over 50% in size
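ATP-luminescence viability readout (ATPlite, 20 min RT) after 24 hr compound treatment at 39C of H1299-neo or H1299-p53A138V cells; titration up to 46 uM; normalized to DMSO and 100 uM tamoxifen; Hill-fit AC50.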
PMP22 txn prim: PMP22 gene transcription modulation. S16 Pmp22-F2sN Schwann cells, FLuc/NLuc coincidence luminescence, 24 h. 2% of 43,000 active. Potency, µM (highest dose often 57.5 µM), most hits filed as inhibitors; active = clear falling dose curves in both reporters; inconclusive = both reporters move, but less clearly or upward; inactive = either reporter flat; the % is the NLuc reporter signal
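Transcriptional readout in edited S16(c9) cells: two luciferases reported from the Pmp22 locus, measured in turn after 24 h compound incubation.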
mTORC1 inh: reduces mTORC1 signaling in Tsc2 and p53 null MEF cells; Tsc2-/- p53-/- MEF, phospho-rpS6 immunofluorescence/PI, 24 h; Potency, µM (top dose mostly 38.3 µM), most hits filed as inhibitors; 0.78% of 44,000 active; AID 493208; note: nearly all actives have a fitted effect of over 50% in size
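Cell-based qHTS: Tsc2-/- p53-/- MEF, 24 h cpd, 37 °C; fix/perm, anti-phospho-S6 Alexa-488 + PI; Acumen 488 nm scan; pS6/PI ratio, % positive cells; rapamycin 7.5 nM = inhibition ref; PI count = viability.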
p53null 32C kill: p53 null cell cytotoxicity, permissive temperature | AID 903 | 0.62% of 55,000 active | Potency, µM (doses to about 46.1 µM), actives largely listed as cytotoxic | H1299-neo p53 null cells, ATP luminescence, 24 h, 32C; note: nearly all actives have a fitted effect of over 55% in size
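Cells lacking p53 (H1299-neo) are plated at 600 per well and allowed to settle overnight at 37C. Test compounds (up to 46 uM) are added and held 24 hours at 32C, then ATP is quantified by luminescence.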
S16 F2sN tox: S16 Schwann cell cytotoxicity | S16 Pmp22-F2sN Schwann cells (luciferase reporters placed in the Pmp22 gene) viability, CellTiter-Glo, 24 h | Potency, µM (titrated, usually from 57.5 µM), hits mostly cytotoxic | 0.48% of 43,000 active; note: nearly all actives have a fitted effect of over 65% in size
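Luminescence from CellTiter-Glo, read by CCD camera after a 15 min room-temperature incubation, served as the viability signal. Reporter Schwann cells (S16 Pmp22-F2sN) had been treated with pin-transferred compounds for 24 h at 37C.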
OvCa metastasis: inhibitors of ovarian cancer cell adhesion and invasion in omental model; SKOV3ip1-GFP adhesion/invasion on 3D omental model, fluorescence; Potency, µM (top dose mostly 45.8 µM), most hits filed as inhibitors; 0.1% of 46,000 active; AID 1963576; note: nearly all actives have a fitted effect of over 65% in size
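A 3D layer of primary human omental fibroblasts, mesothelial cells, fibronectin and collagen I, grown 48 hr, received SKOV3ip1-GFP cells in serum-free medium plus compounds at 0.36-46 umol/L. After 2 hr RT and 16 hr 37 C, fixed adherent GFP cells were counted; normalized to DMSO and tomatine.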
NLuc saturating: inhibits NanoLuc at saturating substrate, PMP22 counter-screen | shares compounds with PMP22 txn prim | Secreted NLuc enzyme (filtered S16 cell medium), Nano-Glo luminescence | Potency, µM (titrated, usually from 57.5 µM), most hits filed as inhibitors | 4% of 690 active | AID 1508638
NLuc Km ctr: inhibits NanoLuc under Km conditions, PMP22 counter-screen; shares compounds with PMP22 txn prim; secreted NLuc enzyme, coelenterazine luminescence, Km conditions; Potency, µM (series often up to 57.5 µM), actives largely listed as inhibitors; 5% of 690 active; AID 1508639
FLuc counter: firefly luciferase enzyme inhibition artifact for PMP22 screen; shares compounds with PMP22 txn prim; 690 tested, under 10 active; AID 1508640; purified P. pyralis FLuc, luminescence, 10 min; Potency, µM (highest dose often 57.5 µM), most hits filed as inhibitors
Target sequence (P08659 whole entry, looked up): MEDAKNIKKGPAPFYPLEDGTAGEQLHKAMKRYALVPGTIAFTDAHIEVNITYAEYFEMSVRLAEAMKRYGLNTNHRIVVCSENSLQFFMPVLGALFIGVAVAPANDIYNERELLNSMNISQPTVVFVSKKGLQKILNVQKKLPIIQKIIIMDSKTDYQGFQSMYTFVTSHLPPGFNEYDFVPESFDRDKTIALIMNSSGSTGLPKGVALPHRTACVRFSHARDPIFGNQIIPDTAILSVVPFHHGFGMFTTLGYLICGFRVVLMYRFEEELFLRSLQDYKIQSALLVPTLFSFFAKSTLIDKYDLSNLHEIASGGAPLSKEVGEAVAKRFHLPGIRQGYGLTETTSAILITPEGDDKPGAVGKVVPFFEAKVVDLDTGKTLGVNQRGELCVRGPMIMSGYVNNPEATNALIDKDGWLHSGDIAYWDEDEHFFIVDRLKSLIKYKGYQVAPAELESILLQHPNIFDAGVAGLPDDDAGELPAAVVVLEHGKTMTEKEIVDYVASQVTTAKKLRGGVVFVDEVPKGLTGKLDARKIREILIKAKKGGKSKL
S16 viab conf: S16 Schwann cell cytotoxicity, confirmatory | S16 Schwann cells viability, CellTiter-Glo ATP luminescence, 24 h | Potency, µM (doses to about 57.5 µM), actives largely listed as cytotoxic | AID 1508641 | shares compounds with PMP22 txn prim | 7% of 690 active
PMP22 txn conf: PMP22 transcription modulation, confirmatory; shares compounds with PMP22 txn prim; 22% of 690 active; Potency, µM (highest dose often 57.5 µM), usual class: inhibitors; S16 Schwann cells Pmp22-F2sN, dual luciferase, 24 h; active = clear falling dose curves in both reporters; inconclusive = both reporters move, but less clearly or upward; inactive = either reporter flat; the % is the FLuc reporter signal
A number is an active result; n = inactive; u = inconclusive; x = not tested or not shown. Unless noted, calls come from the whole dose curve; as a rule, active = well fitted curve in the direction sought with a large enough effect; inconclusive = small, poorly fitted or top-dose-only effect, or another doubt; inactive = no such curve, though single readings can be large; an effect the other way counts as inactive or inconclusive.

SMILES	p53null 39C tox	PMP22 txn prim	mTORC1 inh	p53null 32C kill	S16 F2sN tox	OvCa metastasis	NLuc saturating	NLuc Km ctr	FLuc counter	S16 viab conf	PMP22 txn conf
O=S(=O)(c1ccc(Cl)cc1)c1nnn2c1nc(NCc1ccccc1)c1sccc12	u	u	n	n	n	n	x	x	x	x	x
Cc1ccc(-n2c3c(cc(C(=O)Nc4ccccc4C(N)=O)c2=O)C(=O)CC(C)(C)C3)cc1	n	3.4µM	n	n	n	n	u	n	n	n	n
Cn1nnnc1SCCCNCc1ccccc1OCc1ccccc1Cl	n	13.4µM	u	n	u	n	n	u	n	n	u
COc1cccc([C@@H](C)NCCCc2ccccc2Cl)c1	x	x	x	x	x	n	x	x	x	x	x
CC(=O)N[C@@H]1[C@H](O[C@@H]2c3ccc(c(Cl)c3)Oc3cc4cc(c3O[C@H]3O[C@H](CO)[C@@H](O)[C@H](O)[C@H]3NC(=O)CCCCCCCC(C)C)Oc3ccc(cc3Cl)C[C@H]3NC(=O)[C@H](N)c5ccc(O)c(c5)Oc5cc(O)cc(c5)[C@H](NC3=O)C(=O)N[C@H]4C(=O)N[C@H]3C(=O)N[C@@H]2C(=O)N[C@@H](C(=O)O)c2cc(O)cc(O[C@H]4O[C@H](CO)[C@@H](O)[C@H](O)[C@H]4O)c2-c2cc3ccc2O)O[C@H](CO)[C@@H](O)[C@@H]1O	x	x	x	x	x	n	x	x	x	x	x
COc1ccc2c(c1)CC[C@H]1[C@@H]2CC[C@]2(C)[C@@H](NCCCCCCN3C(=O)C=CC3=O)CC[C@H]12	x	x	x	x	x	n	x	x	x	x	x
COc1ccc(N2C(=O)CSC23C(=O)N(Cc2cccc(C(F)(F)F)c2)c2ccccc23)cc1 (stereo not given)	n	u	n	n	n	n	x	x	x	x	x
Cc1ccc(NC(=O)CSc2ncc3c(n2)-c2ccccc2N(C)S3(=O)=O)c(Cl)c1	n	6.45µM	n	n	n	n	u	n	n	n	u
CN1N=C(N)c2cn([C@@H]3O[C@H](COP(=O)(O)O)[C@@H](O)[C@@H]3O)c3ncnc1c23	x	x	x	x	x	n	x	x	x	x	x
CCCN(C(=O)Cn1nc(Cc2ccncc2)c2ccccc2c1=O)c1ccccc1C	n	13µM	n	n	n	n	u	u	n	n	u
CCOC(=O)c1oc2c(c1C)-c1nn(Cc3ccc(Cl)cc3)cc1CC2	n	u	n	n	n	n	u	u	n	n	n
COc1cc(C(=O)Nc2c(C(=O)Nc3ccccc3F)oc3ccccc23)cc(OC)c1OC	n	17µM	n	n	n	n	n	n	u	n	u
CCN(CCCNC(=O)c1cc(Nc2ccc(OC)cc2OC)nc2ccccc12)c1cccc(C)c1	n	15µM	n	n	n	n	n	n	n	n	n
COc1ccc(NC(=O)Cn2c(=O)cc(C)c3c(C)nn(C)c32)cc1	n	15.8µM	n	n	n	n	n	n	n	n	n
O=C(NC1CCN(Cc2ccccc2)CC1)c1ccc(Cn2c(=O)c3ccccc3n(Cc3ccccc3)c2=O)cc1	n	n	n	n	n	n	x	x	x	x	x
O=C(NCCS(=O)(=O)c1ccc(C(F)(F)F)cn1)c1ccc(Cl)cc1	x	x	x	x	x	n	x	x	x	x	x
